PubChem BioAssay (NCATS)
Results filed as inconclusive are left out. Entries that show only a call come without a potency. Calls of active or inactive are those of the source. Unless noted, calls come from the whole dose curve; as a rule, active = well fitted curve in the direction sought with a large enough effect in the repeat runs; inconclusive = weak or mixed curves; inactive = no such curve, though single readings can be large; an effect the other way counts as inactive or inconclusive.

Molecular target: Cytochrome P450 2C9 (Homo sapiens) (UniProt P11712)
Test: Cytochrome P450 family 2 subfamily C member 9 (CYP2C9) small molecule antagonists: luciferase biochemical (cell-free) qHTS assay (AID 1645842); note: nearly all actives have a fitted effect of over 55% in size
Conditions: P450-Glo CYP2C9 enzyme assay, luciferin luminescence; series mostly up to 57.4 µM
How it was run: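 Luminescence, after 20 min with luciferin detection reagent, reflected CYP2C9 turnover during a 1 h NADPH-driven reaction at 37C. Enzyme-substrate mix contained 0.4% bovine serum albumin and was preincubated with compound 10 min at room temperature.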
Potency is the fitted concentration of half-maximal effect.

Sequence of Cytochrome P450 2C9 (Homo sapiens) (P11712 whole entry, looked up): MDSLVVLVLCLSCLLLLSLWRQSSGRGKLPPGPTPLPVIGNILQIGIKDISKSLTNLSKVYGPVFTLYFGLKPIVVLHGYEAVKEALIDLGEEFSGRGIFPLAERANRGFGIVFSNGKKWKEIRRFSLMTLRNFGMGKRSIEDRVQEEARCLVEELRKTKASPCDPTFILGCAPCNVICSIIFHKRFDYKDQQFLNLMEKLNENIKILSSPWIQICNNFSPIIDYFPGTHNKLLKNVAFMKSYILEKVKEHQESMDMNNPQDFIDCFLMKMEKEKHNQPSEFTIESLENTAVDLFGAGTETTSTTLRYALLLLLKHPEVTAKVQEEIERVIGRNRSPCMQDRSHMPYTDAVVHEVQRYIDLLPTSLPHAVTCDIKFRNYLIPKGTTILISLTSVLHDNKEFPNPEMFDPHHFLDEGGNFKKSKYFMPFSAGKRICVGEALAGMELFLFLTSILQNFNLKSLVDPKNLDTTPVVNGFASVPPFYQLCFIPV

Row | Compound | Potency
1 | CC(=O)Oc1ccccc1C(=O)Nc1ncc([N+](=O)[O-])s1 | 2.75 µM (active)
2 | Nc1nc(=S)c2[nH]cnc2[nH]1 | 15.5 µM (active)
3 | Nc1[nH]c(=O)ncc1F | inactive
4 | CO[C@@]12[C@H](COC(N)=O)C3=C(C(=O)C(C)=C(N)C3=O)N1C[C@@H]1N[C@@H]12 | inactive
5 | CCOC(=O)c1ccc(OC(=O)CCCCCN=C(N)N)cc1 | inactive
6 | CCN(CC)CC#CCOC(=O)C(O)(c1ccccc1)C1CCCCC1 (centres undefined) | 7.56 µM (active)
7 | Cc1oc(=O)oc1CN1CCN(c2cc3c(cc2F)c(=O)c(C(=O)O)c2n3C(C)S2)CC1 (centres undefined) | inactive
8 | CNC1CCCN(c2c(F)cc3c(=O)c(C(=O)O)cn(C4CC4)c3c2OC)C1 (centres undefined) | inactive
9 | NS(=O)(=O)c1cc2c(cc1Cl)NC(C(Cl)Cl)NS2(=O)=O (centres undefined) | inactive
10 | O=C(O)CCn1c2c(c3ccccc31)C[C@H](NS(=O)(=O)c1ccc(F)cc1)CC2 | 17.4 µM (active)
11 | COc1ccc2c(c1)c(CC(=O)OCC(=O)O)c(C)n2C(=O)c1ccc(Cl)cc1 | inactive
12 | CCCCOc1ccc(CC(=O)NO)cc1 | 17.4 µM (active)
13 | O=C(O)c1ccc(-n2nc(-c3ccccc3O)nc2-c2ccccc2O)cc1 | inactive
14 | CCc1c2c(nc3ccc(OC(=O)N4CCC(N5CCCCC5)CC4)cc13)-c1cc3c(c(=O)n1C2)COC(=O)[C@]3(O)CC | inactive

Molecular target: Papain (Carica papaya) (UniProt P00784)
Test: Primary qHTS assay for inhibitors of the protease papain (AID 1645873; active = well fitted curve in the direction sought with a large enough effect; an effect the other way counts as inactive or inconclusive;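 note: papain turnover of Z-FR-AMC read as the AMC fluorescence gain over 10 min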)
Conditions: papain Z-FR-AMC cleavage, AMC fluorescence; series mostly up to 49.8 µM

Sequence of Papain (Carica papaya) (P00784 whole entry, looked up): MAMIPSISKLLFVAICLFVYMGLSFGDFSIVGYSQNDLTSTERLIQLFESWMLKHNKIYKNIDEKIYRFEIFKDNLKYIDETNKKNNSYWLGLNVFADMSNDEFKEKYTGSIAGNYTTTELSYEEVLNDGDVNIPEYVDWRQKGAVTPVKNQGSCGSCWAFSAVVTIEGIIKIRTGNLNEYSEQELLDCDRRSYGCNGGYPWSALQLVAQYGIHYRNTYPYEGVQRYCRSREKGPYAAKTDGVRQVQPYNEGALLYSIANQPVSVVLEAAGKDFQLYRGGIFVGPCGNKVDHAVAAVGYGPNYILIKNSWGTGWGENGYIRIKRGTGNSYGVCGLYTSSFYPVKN

Row | Compound | Potency
15 | CCN1CCCC1CNC(=O)c1cc(S(N)(=O)=O)ccc1OC (centres undefined) | inactive
16 | CC(=O)[C@H]1CC[C@H]2[C@@H]3CCC4=CC(=O)CC[C@]4(C)[C@H]3CC[C@]12C | inactive
17 | NC(=O)c1ccc2[nH]ccc2c1 | inactive
18 | CC(C)NCC(O)c1ccc(NS(C)(=O)=O)cc1 (centres undefined) | inactive
19 | Nc1nc(N)c2nc(CNc3ccc(C(=O)NC(CCC(=O)O)C(=O)O)cc3)cnc2n1 (centres undefined) | 3.55 µM (active)
20 | CCCCS(=N)(=O)CCC(N)C(=O)O (centres undefined) | inactive
21 | CC1CC2C3CCC4=CC(=O)C=C[C@]4(C)[C@@]3(F)[C@@H](O)C[C@]2(C)[C@@]1(O)C(=O)CO (some centres undefined) | inactive
22 | CCN(CC)CC#CCOC(=O)C(O)(c1ccccc1)C1CCCCC1 (centres undefined) | inactive
23 | COc1cc2nc(N3CCCN(C)CC3)nc(NC3CCN(Cc4ccccc4)CC3)c2cc1OC | 25.1 µM (active)
24 | CC1=C(C(=O)O)N2C(=O)[C@@H](NC(=O)C(N)c3ccccc3)[C@H]2SC1 (some centres undefined) | inactive
